# Experimental data from PubChem BioAssay (NCATS).
# Results filed as inconclusive are left out. Calls of active or inactive are those of the source. Calls come from the whole dose curve; as a rule, active = well fitted curve in the direction sought with a large enough effect; inconclusive = small, poorly fitted or top-dose-only effect, or another doubt; inactive = no such curve, though single readings can be large; an effect the other way counts as inactive or inconclusive.
# Molecular target: Aldehyde dehydrogenase, mitochondrial (Homo sapiens) (UniProt P05091)
# Experiment: qHTS for Inhibitors of the Aldehyde Dehydrogenase Family (ALDH2) Primary screen (AID 2061308);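 note: plate controls were vehicle for no effect and reference inhibitor for full effect; nearly all actives have a fitted effect of over 55% in size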
# Conditions: ALDH2 enzyme inhibition qHTS, 1536-well; series mostly up to 56 µM; activity change, negative = inhibition: at the top concentration
Compound,"activity change, negative = inhibition",Potency
CN(Cc1cccs1)c1nc(-c2ccccc2C(F)(F)F)nc2ccccc12,-12.5% (inactive),–
NC(=O)C1CCN(c2nc(-c3ccc(N)cc3)cs2)CC1,5.28% (inactive),–
COc1cccc(CNc2ncnc3ccc(-c4c(C)noc4C)cc23)c1,2.84% (inactive),–
Cc1cc(-c2ccccc2)nc2c(C(=O)Nc3ccc(Cl)c(Cl)c3)cnn12,-5.47% (inactive),–
Cc1cc(Nc2c(Nc3nnc(-c4ccncc4)s3)c(=O)c2=O)ccc1Cl,-18.2% (inactive),–
Cc1cc(F)ccc1S(=O)(=O)Nc1cnccc1C(=O)Nc1nc(-c2ccccc2)cs1,–,inactive
Fc1cc(Nc2nc(-c3ccncc3)nc3ccccc23)ccc1-n1cncn1,–,inactive
Cc1cc(-c2ccccc2)n2ncc(C(=O)Nc3ccc(Cl)c(Cl)c3)c2n1,4.1% (inactive),–
COc1ccc(NC(=S)N2CCN(c3cccc(C(F)(F)F)c3)CC2)nc1,-15.3% (inactive),–
CC(=O)Nc1oc(-c2cccc3ccccc23)nc1C#N,-4.52% (inactive),–
CC1OC2OC3C(OCC(O)C3O)OC(=O)C34CCC(C)(C)CC3C3=CCC5C6(C)CC(O)C(OC7OC(CO)C(O)C(O)C7OC7OCC(OC(=O)CC(C)(O)CC(=O)OC1C(OC1OCC(O)C(O)C1O)C2O)C(O)C7O)C(C)(CO)C6CCC5(C)C3(C)CC4O (stereo not given),1.27% [at 28 µM] (inactive),–
C=C1C(=O)O[C@H]2C1CCC(C)=C1C(=O)C=C(C)[C@@]12O (stereo not given in full),2.36% (inactive),–
CCOc1ccccc1-c1nnc2n1N=C(c1cc(OC)cc(OC)c1)CS2,12.6% (inactive),–
Cc1ccc(-c2cc(C(=O)Nc3ccc(S(N)(=O)=O)cc3)c3ccccc3n2)cc1C,10.7% (inactive),–
Cc1cc2c(s1)c1cnn(Cc3ccc(SC(F)(F)F)cc3)c(=O)c1n2C,6.21% (inactive),–
CCCc1ccc(-c2csc(NC(=O)c3ccncc3NS(=O)(=O)c3ccc(C)cc3)n2)cc1,5.15% (inactive),–
O=C(O)c1ccc2c(c1)C(=O)N([C@@H](C(=O)O)C(c1ccccc1)c1ccccc1)C2=O,-3.16% (inactive),–
O=C(Nc1ccc(Cl)c(Cl)c1)Nc1nc(-c2ccncc2)cs1,1.15% (inactive),–
c1cncc(-c2ccc(CNc3nc(N4CCCC4)nc4ccccc34)cc2)c1,9.79% (inactive),–
Cc1ccc(OCCn2c(CCNC(=O)c3ccc(Cl)cc3)nc3ccccc32)cc1,-2.06% (inactive),–

Compound,"activity change, negative = inhibition",Potency
CC(C)c1ccccc1-c1nc2c(c(NCc3ccc(-c4cccnc4)cc3)n1)CNC2,100% (inactive),–
CCOc1ccccc1-c1nnc2n1N=C(c1c(OC)cccc1OC)CS2,7.79% (inactive),–
Cc1ccc(S(=O)(=O)Nc2cnccc2C(=O)Nc2nc(-c3cccc(Cl)c3)cs2)cc1,-16% (inactive),–
Cc1cc(C)nc(NC(=S)N2CCN(c3ccccc3C#N)CC2)c1,-8.67% (inactive),–
Cc1nc(C)c2c(n1)N(Cc1ccc(-c3ccccc3-c3nn[nH]n3)cc1)C(=O)CC2,-7.53% (inactive),–
COc1ccc(-c2csc(NC(=O)c3ccccc3NS(=O)(=O)c3ccc(C)cc3)n2)cc1,3.25% (inactive),–
O=C(Nc1cccnc1)C1CCCCC1,-8.64% (inactive),–
O=C(N[C@H]1CCCc2c1cnn2-c1ccc(F)cc1F)c1ccccn1,5.71% (inactive),–
O=C1CCCC2=C1C(c1c(Cl)cccc1Cl)N=C(Nc1nc3ccccc3o1)N2 (stereo not given),-4.96% (inactive),–
Cc1ccc(-c2cc(C(=O)O)c3cccc(C)c3n2)cc1C,11.1% (inactive),–
COc1ccc(S(=O)(=O)Nc2c(C)cc(C)cc2C)cc1,0.368% (inactive),–
Cc1ccc(-c2cnn(CC(=O)N(C)C(C)c3ccco3)c(=O)c2)cc1 (stereo not given),-14.7% (inactive),–
Cc1nc(NC2CCCCC2)c2nc(-c3ccccc3)n(C(C)CN(C)C)c2n1 (stereo not given),5.3% (inactive),–
CCc1ccc(NC(=O)c2[nH]c(C)c(C(C)=O)c2C)cc1S(=O)(=O)Nc1ccc(C#N)cc1,-28.8% (inactive),–
O=C(Cc1ccc2ccccc2c1)Nc1nnc(-c2ccncc2)s1,2.94% (inactive),–
C=C1C(=O)O[C@@H]2C[C@]3(C)[C@@H](CCC(C)O)[C@@H]3C[C@H]12 (stereo not given in full),2.69% (inactive),–
Cc1ccc(OCCn2c(CCNC(=O)c3ccccc3C)nc3ccccc32)cc1,-3.49% (inactive),–
CN1CCN(c2cc(-c3cc(O)c4ncccc4c3)ccn2)CC1,11.1% (inactive),–
O=S(=O)(c1cccc(Cl)c1)N1CCN(S(=O)(=O)c2ccc3c(c2)OCCO3)CC1,-11.4% (inactive),–
Cc1nc(NC2CCCCC2)c2nc(-c3ccccc3)n(CCCN(C)C)c2n1,4.03% (inactive),–

# Molecular target: Retinaldehyde dehydrogenase 3 (Homo sapiens) (UniProt P47895)
# Experiment: qHTS for Inhibitors of the Aldehyde Dehydrogenase Family (ALDH1A3) Primary screen (AID 2061315);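 note: plate controls were DMSO vehicle for no effect and reference inhibitor for full effect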
# Conditions: ALDH inhibition qHTS; series mostly up to 56 µM; activity change, negative = inhibition: at the top concentration
Compound,"activity change, negative = inhibition",Potency
CN(Cc1cccs1)c1nc(-c2ccccc2C(F)(F)F)nc2ccccc12,-1.1% (inactive),–
NC(=O)C1CCN(c2nc(-c3ccc(N)cc3)cs2)CC1,-8.73% (inactive),–
COc1cccc(CNc2ncnc3ccc(-c4c(C)noc4C)cc23)c1,11.2% (inactive),–
Cc1cc(-c2ccccc2)nc2c(C(=O)Nc3ccc(Cl)c(Cl)c3)cnn12,11% (inactive),–
Cc1cc(Nc2c(Nc3nnc(-c4ccncc4)s3)c(=O)c2=O)ccc1Cl,0.0515% (inactive),–
Cc1cc(F)ccc1S(=O)(=O)Nc1cnccc1C(=O)Nc1nc(-c2ccccc2)cs1,–,inactive
Fc1cc(Nc2nc(-c3ccncc3)nc3ccccc23)ccc1-n1cncn1,–,inactive
Cc1cc(-c2ccccc2)n2ncc(C(=O)Nc3ccc(Cl)c(Cl)c3)c2n1,28.3% (inactive),–
COc1ccc(NC(=S)N2CCN(c3cccc(C(F)(F)F)c3)CC2)nc1,26.6% (inactive),–
CC(=O)Nc1oc(-c2cccc3ccccc23)nc1C#N,1.5% (inactive),–
CC1OC2OC3C(OCC(O)C3O)OC(=O)C34CCC(C)(C)CC3C3=CCC5C6(C)CC(O)C(OC7OC(CO)C(O)C(O)C7OC7OCC(OC(=O)CC(C)(O)CC(=O)OC1C(OC1OCC(O)C(O)C1O)C2O)C(O)C7O)C(C)(CO)C6CCC5(C)C3(C)CC4O (stereo not given),-13.4% [at 28 µM] (inactive),–
C=C1C(=O)O[C@H]2C1CCC(C)=C1C(=O)C=C(C)[C@@]12O (stereo not given in full),-15.6% (inactive),–
CCOc1ccccc1-c1nnc2n1N=C(c1cc(OC)cc(OC)c1)CS2,7.34% (inactive),–
Cc1ccc(-c2cc(C(=O)Nc3ccc(S(N)(=O)=O)cc3)c3ccccc3n2)cc1C,18% (inactive),–
Cc1cc2c(s1)c1cnn(Cc3ccc(SC(F)(F)F)cc3)c(=O)c1n2C,16.2% (inactive),–
CCCc1ccc(-c2csc(NC(=O)c3ccncc3NS(=O)(=O)c3ccc(C)cc3)n2)cc1,3.95% (inactive),–
O=C(O)c1ccc2c(c1)C(=O)N([C@@H](C(=O)O)C(c1ccccc1)c1ccccc1)C2=O,-1.29% (inactive),–
O=C(Nc1ccc(Cl)c(Cl)c1)Nc1nc(-c2ccncc2)cs1,-1.66% (inactive),–
c1cncc(-c2ccc(CNc3nc(N4CCCC4)nc4ccccc34)cc2)c1,-18.8% (inactive),–
Cc1ccc(OCCn2c(CCNC(=O)c3ccc(Cl)cc3)nc3ccccc32)cc1,5.08% (inactive),–

Compound,"activity change, negative = inhibition",Potency
CC(C)c1ccccc1-c1nc2c(c(NCc3ccc(-c4cccnc4)cc3)n1)CNC2,-16.9% (inactive),–
CCOc1ccccc1-c1nnc2n1N=C(c1c(OC)cccc1OC)CS2,6.44% (inactive),–
Cc1ccc(S(=O)(=O)Nc2cnccc2C(=O)Nc2nc(-c3cccc(Cl)c3)cs2)cc1,12.4% (inactive),–
Cc1cc(C)nc(NC(=S)N2CCN(c3ccccc3C#N)CC2)c1,11.1% (inactive),–
Cc1nc(C)c2c(n1)N(Cc1ccc(-c3ccccc3-c3nn[nH]n3)cc1)C(=O)CC2,6.39% (inactive),–
COc1ccc(-c2csc(NC(=O)c3ccccc3NS(=O)(=O)c3ccc(C)cc3)n2)cc1,21.3% (inactive),–
O=C(Nc1cccnc1)C1CCCCC1,-1.57% (inactive),–
O=C(N[C@H]1CCCc2c1cnn2-c1ccc(F)cc1F)c1ccccn1,-4.51% (inactive),–
O=C1CCCC2=C1C(c1c(Cl)cccc1Cl)N=C(Nc1nc3ccccc3o1)N2 (stereo not given),14.2% (inactive),–
Cc1ccc(-c2cc(C(=O)O)c3cccc(C)c3n2)cc1C,21.5% (inactive),–
COc1ccc(S(=O)(=O)Nc2c(C)cc(C)cc2C)cc1,5.44% (inactive),–
Cc1ccc(-c2cnn(CC(=O)N(C)C(C)c3ccco3)c(=O)c2)cc1 (stereo not given),-1.23% (inactive),–
Cc1nc(NC2CCCCC2)c2nc(-c3ccccc3)n(C(C)CN(C)C)c2n1 (stereo not given),10.4% (inactive),–
CCc1ccc(NC(=O)c2[nH]c(C)c(C(C)=O)c2C)cc1S(=O)(=O)Nc1ccc(C#N)cc1,7.49% (inactive),–
O=C(Cc1ccc2ccccc2c1)Nc1nnc(-c2ccncc2)s1,5.52% (inactive),–
C=C1C(=O)O[C@@H]2C[C@]3(C)[C@@H](CCC(C)O)[C@@H]3C[C@H]12 (stereo not given in full),-9.57% (inactive),–
Cc1ccc(OCCn2c(CCNC(=O)c3ccccc3C)nc3ccccc32)cc1,11.1% (inactive),–
CN1CCN(c2cc(-c3cc(O)c4ncccc4c3)ccn2)CC1,13.3% (inactive),–
O=S(=O)(c1cccc(Cl)c1)N1CCN(S(=O)(=O)c2ccc3c(c2)OCCO3)CC1,2.98% (inactive),–
Cc1nc(NC2CCCCC2)c2nc(-c3ccccc3)n(CCCN(C)C)c2n1,31.4% (inactive),–
